Source: ChEMBL document CHEMBL3433997, “St. Jude Leishmania screening dataset” (2016)

Assays:
Format in all cases: functional
[1] = target: Solute carrier family 2, facilitated glucose transporter member 1 (Homo sapiens) (UniProt P11166); assay: ST_JUDE_LEISH: Cytotoxicity at 2uM final concentration against transgenic Leishmania Mexicana promastigotes LmGLUT1 that are glucose transport deficient and complemented with the human glucose transporter GLUT1. Activity is measured by DNA content using SYBR green in vitro
Chain of Solute carrier family 2, facilitated glucose transporter member 1 (Homo sapiens) (P11166 whole entry): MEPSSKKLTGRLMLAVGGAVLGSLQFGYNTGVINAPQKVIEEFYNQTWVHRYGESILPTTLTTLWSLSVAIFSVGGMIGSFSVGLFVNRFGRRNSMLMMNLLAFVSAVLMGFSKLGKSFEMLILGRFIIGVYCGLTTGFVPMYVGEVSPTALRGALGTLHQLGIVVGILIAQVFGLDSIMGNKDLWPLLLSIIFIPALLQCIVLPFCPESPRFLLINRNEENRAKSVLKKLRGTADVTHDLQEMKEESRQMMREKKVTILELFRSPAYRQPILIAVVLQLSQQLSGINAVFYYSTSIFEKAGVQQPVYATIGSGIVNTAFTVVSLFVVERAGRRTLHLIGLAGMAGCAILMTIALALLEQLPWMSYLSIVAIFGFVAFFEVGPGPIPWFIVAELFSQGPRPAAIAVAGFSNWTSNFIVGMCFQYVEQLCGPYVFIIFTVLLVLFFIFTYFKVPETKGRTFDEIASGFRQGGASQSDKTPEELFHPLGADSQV

[2] = target: Hexose transporter 1 (Plasmodium falciparum) (UniProt O97467); assay: ST_JUDE_LEISH: Cytotoxicity at 2uM final concentration against transgenic Leishmania Mexicana promastigotes LmPfHT that are glucose transport deficient and complemented with the Plasmodium falciparum hexose transporter. Activity is measured by DNA content using SYBR green in vitro
[3] = target: Glucose transporter (Leishmania mexicana) (UniProt O61059); assay: ST_JUDE_LEISH: Cytotoxicity at 2uM final concentration against transgenic Leishmania Mexicana promastigotes LmGT2 that are glucose transport deficient and complemented with the L. Mexicana glucose transporter 2. Activity is measured by DNA content using SYBR green in vitro

Compound | inhibition [1] [%] | inhibition [2] [%] | inhibition [3] [%]
O=C(Cn1cnc2c(nnn2Cc2ccccc2F)c1=O)Nc1ccc2c(c1)OCCO2 | 1.31 | 0.66 | -0.43
COc1ccc2nccc([C@@H](O)CN3CCC(NC(=O)Cc4ccc(Br)c5ccccc45)CC3)c2c1 | 3.72 | 3.24 | 1.16
Cc1ccc(O)cc1Nc1ccnc2ccc(C(C)(C)C)cc12 | -2.04 | -2.63 | -2.07
COc1ccc(CCNCCCCCCNCCc2ccccc2Cl)cc1OC | 1.25 | 0.29 | 1.91
COc1ccc(CNC2CCN(C)CC2)cc1-c1ccc(S(=O)(=O)NCc2ccccc2)c(F)c1 | -0.66 | -0.53 | -1.2
O=C(NC1CC1)c1cnc(N2CCCC(c3ccccc3)C2)c(Cl)c1 (centres undefined) | 0.97 | -0.31 | -4.58
CC(C)c1ncc(-c2ccncc2)c(C2CCC(CNC(=O)c3ccncc3)CC2)n1 (centres undefined) | 3.67 | -0.19 | 1.87
CCOc1ccc(-c2nonc2NC(=O)c2ccc(F)cc2)cc1OCC | -2.77 | 2 | 1.5
Cc1cccc2nc(-c3ccc(-c4cccc(NC(=O)Nc5ccc(F)c(F)c5F)c4)cc3)[nH]c12 | 2.29 | 3.05 | 0.59
Oc1ccc2[nH]cc(C3CCN(CCCNCc4ccc(-c5ccccc5)cc4)CC3)c2c1 | 5.26 | 8.52 | 2.61
O=c1cc(NCCCNCc2cc3c(Cl)cccc3s2)[nH]c2ccccc12 | -1.61 | -0.8 | -2.02
CSc1ccc2ccccc2c1CNCCCCCCNCc1c(SC)ccc2ccccc12 | 1.24 | 0.13 | 1.41
COc1cc(CNC[C@@H](O)[C@H](Cc2ccccc2)NC(=O)c2cc(C3CCCC3)cc(N3CCCC3=O)c2)cc(OC)c1 | 2.44 | 5.82 | -1.06
O=C(c1ccc(-c2ccc(-c3nc4ccccc4[nH]3)s2)cc1)N1CCCCC1CN1CCC(O)C1 (centres undefined) | 3.07 | 2.95 | 4.01
Cc1cc(C2CCN(CCCCNC(=O)c3ccc(-c4ccc(C(F)(F)F)cc4)cc3)CC2)c(C)cc1OCCO | 5.21 | 5.28 | 2.63
O=C(N[C@@H](CC1CCCCC1)C(=O)NCCN1CCCCC1)c1ccc(O)c(-c2ccc(Cl)c(Cl)c2)c1 | 0.75 | 1.44 | 0.7
O=C(Nc1cccc(OC2CCN(Cc3ccccc3)CC2)c1)Nc1cccc([N+](=O)[O-])c1 | 3.41 | 2.74 | 2.57

Compound | inhibition [1] [%] | inhibition [2] [%] | inhibition [3] [%]
CCN(CC)CCCC(C)Nc1c(-c2ccc(Br)cc2)cnc2ccccc12 (centres undefined) | 57.5 | 14.4 | 3.73
N=C(N)NN=Cc1cc([N+](=O)[O-])ccc1Sc1ccccc1CO | 1.08 | 1.61 | 0.68
Nc1ncc(-c2cn[nH]c2)cc1-c1nc2ccc(F)cc2[nH]1 | 2.58 | 3.29 | 1.99
c1ccc2cc3c(NCCN4CCOCC4)ccnc3cc2c1 | 7.07 | 6.74 | 7.2
N/C(=N\c1cccc(Cc2ccccc2)n1)NCc1ccccc1 | 2.04 | -1.19 | 3.21
O=C(NC(NC(=S)Nc1ccc([N+](=O)[O-])cc1)C(Cl)(Cl)Cl)c1cccc(Cl)c1 (centres undefined) | -0.29 | -1.54 | -0.06
CCOC(=O)CNC(=O)c1cc(=O)c2ccccc2o1 | 0.86 | 0.78 | 0.44
NC(=O)c1cnc2cc(-c3ccncc3)cc(Nc3ccc(NC(=O)C4CCCCC4)cc3)c2c1 | 2.17 | 2.89 | 1.29
CCCCCN1CCN(Cc2cccc(NC(=O)c3ccc(Cl)c(Cl)c3)c2)CC1 | 1.39 | 1.08 | 1.32
CCN1CCC(N(Cc2ccc(-c3ccc(C(F)(F)F)s3)cc2)C(=O)Cn2c(CCc3cccc(F)c3F)nc(=O)c3ccccc32)CC1 | 6.57 | 5.93 | 5.76
C=CCOC(=O)N1CCC(CNCc2cccc(-c3cccc(-c4nc5ccccc5[nH]4)c3)c2)C1 (centres undefined) | -1.85 | 5.8 | 0.62
COc1ccc(N2C(=O)C3C(C2=O)C2(C)c4ccccc4C3(C)c3ccccc32)c([N+](=O)[O-])c1 (centres undefined) | 9.9 | 8.14 | 9.94
CCc1n[nH]c(C(=O)NC2CCN(CC3(c4ccc(OC)cc4)CCCCC3)CC2)c1C | 3.43 | 2.97 | 1.81
CCCCc1ccc(C(=O)Nc2ccc3nc(N4CCN(CC)CC4)cc(C)c3c2)cc1 | -2.18 | -0.16 | -1.24
CCc1ccc2c(c1O)CCN(C)C2Cc1ccccc1Cl (centres undefined) | 8.14 | 5.29 | 11.8
O=C(c1ccc(F)c2ccccc12)N1CCc2cc3nccc(N4CCN5CCC[C@H]5C4)c3cc21 | 3.66 | 1.16 | 0.27
